In the library only some 3.7% were active in any assay of this set; here they are far more common.
FMDV antiviral: antivirals against foot and mouth disease virus | 410,000 compounds, 1.2% hits | Potency, µM (highest dose often 57.9 µM), for the others: at the top dose activity change, negative = inhibition, hits mostly inhibitors | FMDV antiviral cell-based qHTS; calls by dose curve; tested in HEK293T cells; further: read-out not given here; nearly all actives have a fitted effect of over 45% in size
Tb PYK inh: blocks Trypanosoma brucei pyruvate kinase; 410,000 compounds, 0.12% hits; Q57TT1; TbPYK enzyme, Kinase-Glo Plus ATP luminescence, 45 min; Potency, µM (top dose mostly 76.8 µM), for inactives: at the highest dose activity, negative = inhibition, actives largely listed as inhibitors; AID 624173; further: nearly all actives have a fitted effect of over 50% in size
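Enzyme and substrate buffer are dispensed first and compound is pin-transferred. ADP at 130 uM final then starts the reaction, which runs 45 min at room temperature. Detection reagent is added for 10 min before luminescence is imaged.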
Sm TGR block: inhibitors of Schistosoma mansoni thioredoxin glutathione reductase; Potency, µM (series often up to 114 µM), inactives show at the highest dose activity change, negative = inhibition, usual class: inhibitors; purified TGR, DTNB reduction, TNB absorbance 405 nm; AID 485364; 360,000 compounds, 3% hits; further: nearly all actives have a fitted effect of over 60% in size
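First, TGR (20 nM dispensed) and NADPH were mixed with compound. Second, a 15 min room-temperature incubation followed. Third, further NADPH and then DTNB were added to start the reaction. Finally, TNB absorbance was monitored kinetically.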
RE007 growth inh: less growth of the S. pombe RE007 Vpr strain. S. pombe RE007 Vpr strain, BacTiter-Glo ATP luminescence, 24 h. Potency, µM (top dose mostly 92.2 µM), for the others: at the top dose activity change, negative = less growth, most hits filed as inhibitors. 360,000 compounds, 0.21% hits. AID 651644; active means well fitted falling curve with a large enough effect; inconclusive means small, poorly fitted or top-dose-only effect; inactive means no such curve, though single readings can be large or run the other way; further: nearly all actives have a fitted effect of over 50% in size
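Fission yeast RE007 carrying one integrated HIV-1 vpr copy, seeded at OD 0.01 in PMG+AL medium with 23 nL pinned compound. Grown 24 h at 30 degrees; viability read by BacTiter-Glo luminescence after 5 min.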
Active calls of the source: *; ? = inconclusive; nt = not tested or not shown; [ ] = dose if it differs, or a comment. Unless noted, the call rests on the fitted dose curve; in most records, active means well fitted curve in the direction sought with a large enough effect; inconclusive means small, poorly fitted or top-dose-only effect, or another doubt; inactive means no such curve, though single readings can be large; an effect the other way counts as inactive or inconclusive. On the % scale 0 is the no-effect control and ±100 the full control effect; potency means the concentration at half of the fitted maximal effect.

SMILES | FMDV antiviral | Tb PYK inh | Sm TGR block | RE007 growth inh
CCOc1ccccc1C(=O)NCc1ccc2c(c1)CCN2C(=O)c1ccccc1 | -28.1% | 0.1% | 1.9% | nt
Cc1c(C#N)c(NC(=O)CCl)n(Cc2cccs2)c1C | 20µM* | 0.1% | 3.98µM* | 4.3%
O=C1/C(=C/c2ccccc2)C[C@@]2(O)[C@H]3Cc4ccc(O)c5c4[C@@]2(CCN3CC2CC2)C1O5 (some centres undefined) | 10µM* | 1.7% | nt | -10.4%
O=c1ccc(-c2ccccc2)nn1Cc1c(F)cccc1Cl | -19.4% | -7.6% | 8.1% | nt
COc1ccc(NC(=O)c2c(NCc3cccc(OC)c3)sc3c2CCC3)cc1 | -7.3% | ? | ? | nt
CCOC(=O)c1ccc(NC(=S)NCc2ccco2)cc1 | 22.3% | 4.4% | 11.2µM* | 0.0%
Cc1ccc(CS(=O)Cc2ccc(C(=O)NC3CCCCCC3)o2)cc1 (centres undefined) | 8.3% | -8.0% | ? | 2.4%
CCOC(=O)c1c(NC(=O)c2cc(-c3ccccc3)on2)sc2c1CCCC2 | -17.9% | -0.8% | 8.8% | nt
N/C(=N\OC(=O)/C=C/c1ccccc1)c1ccccn1 | -34.0% | -26.6% | nt | -22.7%
C=Cc1ccc(C(=O)N2CCc3c(cnc(C)c3CNC(=O)c3ccc4c(c3)OCO4)C2)cc1 | -4.1% | nt | nt | nt
COC(=O)c1sc(N)c(C(=O)OC)c1COC(=O)c1c(C)noc1C | -6.2% | 0.1% | -8.0% | -6.0%
O=C1CC(c2nnc(Cc3ccc(F)cc3Cl)o2)CN1c1ccccc1 (centres undefined) | 12.3% | -7.4% | -4.6% | nt
COc1ccc(C(=O)/C=C2/C(=O)Nc3ccccc32)cc1 | 3.16µM* | 2.0% | 8.7% | -10.2%
O=S(=O)(NC1CC(NS(=O)(=O)OCC(Cl)(Cl)Cl)C2CCCCC12)OCC(Cl)(Cl)Cl (centres undefined) | ? | 0.8% | 79.4µM* | -5.7%
O=C(O)CCCCCN1C(=O)/C(=C/c2cn(-c3ccccc3)nc2-c2cccs2)SC1=S | -26.3% | 4.7% | nt | 2.0%
O=c1c2ccccc2sn1-c1ccccc1F | 0.0% | 7.08µM* | nt | 35.5µM*
O=C(Nc1c(Cl)ccc2nsnc12)c1cccnc1 | -1.6% | -14.0% | 2.7% | -1.7%
COc1cc(/C=N/NP(=S)(c2ccccc2)c2ccccc2)ccc1O | 27.2% | -9.0% | -9.2% | 13.6%
Cc1cccc2cc(CN(Cc3ccco3)C(=O)c3ccncc3)c(=O)[nH]c12 | -22.1% | -3.3% | 31.6µM* | -1.5%
O=C(c1ccc(CS(=O)c2ccccc2Cl)o1)N1CCN(C2CCCCC2)CC1 (centres undefined) | 0.0% | 4.0% | nt | -17.8%
CCc1nc2cc(C(=O)N3CCCN(C=O)CC3)cc(NC(=O)c3ccccc3OC)c2n1C | -1.1% | nt | nt | nt
COc1ccc(C(Nc2ccccn2)c2oc(CO)cc(=O)c2O)cc1 (centres undefined) | -2.6% | ? | 2.82µM* | 7.5%
CCCOc1ccc(N2C(=O)CC(N3CCN(c4nc5ccccc5s4)CC3)C2=O)cc1 (centres undefined) | -26.8% | 0.9% | 39.8µM* | ?
CC1CC(C)(C)N2C(=O)C(=C(C#N)C#N)c3cccc1c32 (centres undefined) | ? | -10.8% | 5.62µM* | 0.4%
CCOc1cccc2cc(C(=O)Oc3ccc(OC)cc3)c(=O)oc12 | -10.3% | -14.2% | 39.8µM* | 2.5%
SMILES | FMDV antiviral | Tb PYK inh | Sm TGR block | RE007 growth inh
COc1ccccc1N1CCN(c2nc(CNC(=O)c3ccccc3F)nc3ccccc23)CC1 | 0.3% | nt | nt | nt
O=C(CCS(=O)(=O)c1ccc(Br)cc1)Nc1ccc2c(c1)OCO2 | 43.3% | -6.9% | 39.8µM* | 12.6%
COc1cc2cc(CNc3ccc(C)cc3)c(=O)n(CC(=O)Nc3ccc(C(C)C)cc3)c2cc1OC | 9.4% | -6.8% | -29.0% | nt
Nc1ccc2nc(-c3ccccc3)sc2c1 | 10µM* | ? | 4.1% | ?
Cc1ccc(S(=O)(=O)c2nc(-c3ccco3)oc2SC(C)C)cc1 | 13.9% | -11.6% | ? | 0.1%
CCOC(=O)C1CCCN(c2c(N3CCC(N4CCCCC4)CC3)c(=O)c2=O)C1 (centres undefined) | -18.6% | -2.2% | 89.1µM* | -2.8%
COc1ccc(C2C(=O)N(C3CCCCC3)CC(=O)N2Cc2ccco2)cc1 (centres undefined) | -18.0% | 1.6% | 31.6µM* | 1.6%
Cc1cc(C)cc(-n2c3nc4ccccc4nc3c3c(=O)n(Cc4ccco4)cnc32)c1 | ? | -4.2% | 15.8µM* | 29.5%
Cc1ccc(-n2c(=O)c3c(cnn3C)n(CC(=O)Nc3ccc(C)cc3C)c2=O)cc1 | -6.8% | 0.5% | 0.2% | nt
O=C(Nc1ccc(O)c(-c2nc3ccccc3o2)c1)c1sc2ccccc2c1Cl | -4.5% | 4.1% | -6.0% | nt
Cc1ccc(CN(C)C(=O)c2ccccc2Oc2ccccc2)o1 | -14.9% | ? | 7.94µM* | -11.3%
O=C(CSc1nnc(-c2cccs2)n1CC1CCCO1)N1CCCC1 (centres undefined) | 3.8% | 2.5% | nt | 5.9%
Cc1ccccc1CN1CCc2nnc(C(C)NC(=O)c3cc(F)ccc3F)n2CC1 (centres undefined) | -7.8% | nt | nt | nt
O=C(N/N=C/C=C/c1ccco1)c1cccnc1 | nt | -3.4% | 22.4µM* | -17.3%
CCn1c(-c2ccccc2F)nc2cc(NC(C)=O)cc(C(=O)N3CCNC(=O)C3CC(=O)OC)c21 (centres undefined) | -14.0% | nt | nt | nt
Cc1nn(-c2ccccn2)c2c1C(=O)C(Br)CC2 (centres undefined) | 31.6µM* | ? | 2.51µM* | 4.9%
COc1ccc(/C=C2\SC(c3ccc(C)cc3)=NC2=O)cc1OC | nt | 8.91µM* | -17.0% | -0.5%
COc1ccc(C(C(=O)NC2CCCCC2)N(C(=O)CCl)c2ccc(Cl)cc2)cc1 (centres undefined) | 15.8µM* | -20.3% | 1.58µM* | -17.7%
O=C(CSc1nc(=O)n(CCN2CCOCC2)c2c1CCC2)Nc1ccc(Cl)c(Cl)c1 | ? | 6.0% | 4.0% | nt
O=C1ON=C(c2ccccc2)/C1=C/c1cccnc1 | 4.2% | -3.3% | -32.9% | 10.4%
C=CCNC(=S)Nc1ccc2nc(C)c(C)nc2c1 | 29.5% | -20.5% | 39.8µM* | -6.4%
CN(C)c1ccc(C=c2c3ccccc3n3c2cc(-c2ccccc2)[n+]3C)cc1 | 15.8µM* | -18.3% | nt | ?
COC(=O)CCCCCN1C(=O)NC(c2ccccc2)C(C(=O)OCc2ccccc2)=C1C (centres undefined) | 28.2µM* | 3.9% | -3.3% | -1.4%
COc1ccc(-c2noc(CSc3nnc(-c4ccncc4)n3-c3ccc(OC)cc3)n2)cc1 | 0.0% | 3.6% | -2.0% | nt
O=C1c2ccccc2-c2nccnc21 | -8.0% | 4.7% | -1.2% | 28.8%
COc1ccc2[nH]c3c(N4CCC(O)(c5cccc(C(F)(F)F)c5)CC4)ncnc3c2c1 | 28.2µM* | -0.3% | 13.5% | 6.5%
Clc1ccc(C2=CC(c3ccco3)n3ncnc3N2)cc1 (centres undefined) | -21.3% | -5.9% | 50.1µM* | -22.3%
Cc1ccc(C(=O)Nc2sc(C)c(-c3ccccc3)c2C(N)=O)cc1[N+](=O)[O-] | 1.78µM* | -10.9% | 1.5% | -14.1%
